Screening results deposited in PubChem BioAssay by National Center for Advancing Translational Sciences (NCATS).
3T3 cytotox = cytotoxic compounds in NIH 3T3 cells; AID 1345082; NIH 3T3 viability, CellTiter-Glo ATP luminescence, 48-72 h; hit rate 4.3% among 94,000; Potency, µM (highest dose often 96.7 µM), usual class: inhibitors; further: nearly all actives have a fitted effect of over 55% in size
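ATP-dependent luminescence (CellTiter-Glo) served as the viability signal for NIH 3T3 cells treated with compound for 48 or 72 hr at 37 °C.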
hNpr1 antagonist = antagonists of human natriuretic peptide receptor Npr1. P16066. hit rate 1.6% among 76,000. HEK293 hNpr1 GloSensor cGMP, ANP-stimulated luminescence. Potency, µM (titrated, usually from 46.3 µM), actives largely listed as inhibitors. AID 1347048; calls by dose curve; further: nearly all actives have a fitted effect of over 60% in size
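HEK293 cells stably expressing human Npr1 and cGMP GloSensor pGS-40F, loaded 2 h with 2% GloSensor reagent, given compound 30 min at room temperature. Luminescence read before and 20 min after 0.1 nM hNppA.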
FLuc inh-1 = inhibitors of firefly (Photinus pyralis) luciferase. hit rate 2.5% among 76,000. P08659. Potency, µM (top dose mostly 115 µM), hits mostly inhibitors. purified P. pyralis luciferase, luminescence, biochemical; further: nearly all actives have a fitted effect of over 65% in size
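Inhibitors were tested against purified firefly luciferase in a biochemical, low-substrate format (both substrates at 10uM) and luminescence measured with a CCD imager.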
HEK293 tox = cytotoxic compounds in HEK 293 cells | HEK 293 viability, ATP luminescence (CellTiter-Glo), 48-72 h | Potency, µM (series often up to 115 µM), hits mostly inhibitors | hit rate 6.6% among 94,000 | AID 1345083; further: nearly all actives have a fitted effect of over 60% in size
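qHTS cytotoxicity; HEK 293, 250 cells/well; compound pinned; 48 or 72 hr, 37 degree Celsius, 5% CO2, 95% humidity; CellTiter-Glo, 10 min RT; luminescence (ATP).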
FLuc SDR no ATP = stabilizes firefly luciferase without ATP; shares compounds with FLuc inh-1; Purified FLuc-C-HiBiT, Nano-Glo HiBiT luminescence, no ATP; hit rate 7.8% among 1,300; Potency, µM (doses to about 32.7 µM), hits mostly activators; AID 1963318; further: nearly all actives have a fitted effect of over 55% in size
FLuc SDR ATP = firefly luciferase binding stabilization, ATP added. hit rate 8.7% among 1,300. purified FLuc-C-HiBiT + ATP, HiBiT complementation luminescence. Potency, µM (highest dose often 32.7 µM), most hits filed as activators. AID 1963319. shares compounds with FLuc inh-1;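 further: signal reports ligand binding via conformational change of the enzyme rather than luciferase catalysis; nearly all actives have a fitted effect of over 55% in size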
FLuc inh-2 = firefly luciferase enzyme inhibition. shares compounds with FLuc inh-1. purified FLuc-C-HiBiT enzyme, luciferin luminescence. Potency, µM (highest dose often 32.7 µM), hits mostly inhibitors. hit rate 42% among 1,300; further: nearly all actives have a fitted effect of over 70% in size
Of the large screens only hits and unclear results are named; the others gave an inactive call (follow-up assays come after a bar, where shown). In the library only some 11% were active in any assay of this set; here they are far more common. Unless noted, the call rests on the fitted dose curve; in most records, active means well fitted curve in the direction sought with a large enough effect; inconclusive means small, poorly fitted or top-dose-only effect, or another doubt; inactive means no such curve, though single readings can be large; an effect the other way counts as inactive or inconclusive.

COc1ccc(-c2nc3ccccc3s2)cc1NC(=O)COc1cccc(C)c1	none (no result: 3T3 cytotox, hNpr1 antagonist, FLuc inh-1, HEK293 tox) | FLuc SDR no ATP inactive | FLuc SDR ATP inactive | FLuc inh-2 inactive
CCOCC1(C)COc2ccc(C(=O)Nc3ccccc3)cc2N1 (centres undefined)	3T3 cytotox inconclusive, FLuc inh-1 10µM, HEK293 tox inconclusive | FLuc SDR no ATP inactive | FLuc SDR ATP inactive | FLuc inh-2 inconclusive
O=C1c2cnc(-c3ccccc3)nc2OCCN1Cc1ccccc1	3T3 cytotox inconclusive, FLuc inh-1 11µM, HEK293 tox inconclusive | FLuc SDR no ATP inactive | FLuc SDR ATP inactive | FLuc inh-2 inactive
COc1ccc(-c2noc([C@@H]3C[C@H](NCc4ccccn4)CN3C)n2)cc1	3T3 cytotox inconclusive, hNpr1 antagonist inconclusive, FLuc inh-1 12.6µM, HEK293 tox 100µM | FLuc SDR no ATP inactive | FLuc SDR ATP inactive | FLuc inh-2 inconclusive
COc1ccccc1C(=O)NCCn1ccn2nc(-c3ccc(C)cc3C)cc2c1=O	3T3 cytotox inconclusive, FLuc inh-1 10µM, HEK293 tox inconclusive | FLuc SDR no ATP inactive | FLuc SDR ATP inactive | FLuc inh-2 inconclusive
COc1ccc2ccccc2c1CN1CCC2(CC1)[C@H](O)C[C@@H]2OCCN	3T3 cytotox inconclusive, HEK293 tox inconclusive
CCc1ccc(-c2nc(CSCC(=O)NCc3ccc(C)cc3)c(C)o2)cc1	none (no result: 3T3 cytotox, hNpr1 antagonist, FLuc inh-1, HEK293 tox) | FLuc SDR no ATP inactive | FLuc SDR ATP inactive | FLuc inh-2 inconclusive
CC(C)CN(C)C(=O)c1cc(-c2cnn(C(C)C)c2)nc2cc(F)ccc12	3T3 cytotox inconclusive, FLuc inh-1 inconclusive
CC(C)(C)CC(=O)N1CCCC(C(=O)Nc2cccc(-c3ccc(F)cc3)c2)C1 (centres undefined)	3T3 cytotox inconclusive, HEK293 tox inconclusive
COC(=O)[C@@H]1C[C@H](NC(=O)c2ccc(Oc3ccccc3)cc2)CN1C	FLuc inh-1 14.1µM | FLuc SDR no ATP inactive | FLuc SDR ATP inactive | FLuc inh-2 inconclusive
Cc1cc(CNC(=O)CC2C=CS(=O)(=O)C2)c2[nH]c(-c3ccccc3)c(C)c2c1 (centres undefined)	3T3 cytotox 40µM, FLuc inh-1 6.3µM, HEK293 tox 45µM | FLuc SDR no ATP inactive | FLuc SDR ATP inactive | FLuc inh-2 inconclusive
Cc1cccc(C(=O)N2CCCCCC2c2nnc(-c3ccccc3)o2)c1 (centres undefined)	3T3 cytotox inconclusive, HEK293 tox inconclusive
CN(C)c1cccc(C(=O)NC2CCN(c3cc(-c4ccc(Cl)cc4)[nH]n3)C2)c1 (centres undefined)	3T3 cytotox inconclusive, FLuc inh-1 12.6µM, HEK293 tox inconclusive | FLuc SDR no ATP inactive | FLuc SDR ATP inconclusive | FLuc inh-2 inconclusive
Cc1cccc(-c2nnc(SCCC(=O)O)o2)c1	none (no result: 3T3 cytotox, hNpr1 antagonist, FLuc inh-1, HEK293 tox) | FLuc SDR no ATP inactive | FLuc SDR ATP inconclusive | FLuc inh-2 4.95µM
CC(C)C(=O)N1Cc2ccccc2CC2(CCN(CC3CCNC3)C2)C1 (centres undefined)	none (no result: hNpr1 antagonist, FLuc inh-1)
c1ccc(COc2cccc(-c3nc4ccccc4s3)c2)cc1	none (no result: 3T3 cytotox, hNpr1 antagonist, FLuc inh-1, HEK293 tox) | FLuc SDR no ATP inactive | FLuc SDR ATP inactive | FLuc inh-2 5µM
CN(C)C[C@@H]1CN(S(C)(=O)=O)C[C@H]1NC(=O)c1ccccc1	none
Cc1ccccc1C(=O)N(C)Cc1ccc(F)cc1	none
CCCCNC(=O)CC(c1cccc(OC)c1OC)c1c[nH]c2ccccc12 (centres undefined)	3T3 cytotox inconclusive, HEK293 tox inconclusive
Cc1ccccc1NC(=O)N1c2ccccc2CC1c1noc(C2CCOCC2)n1 (centres undefined)	none
CC(C)CC(=O)N1CCCN(Cc2ccc3c(c2)OCO3)c2ccccc21	3T3 cytotox inconclusive, HEK293 tox inconclusive
Cc1ccsc1CN1CCCC12Cc1ccccc1CNC2=O (centres undefined)	none (no result: hNpr1 antagonist, FLuc inh-1)
COc1ccc(CN2CCc3nc(C(=O)NCc4cccc(F)c4)oc3CC2)cc1OC	3T3 cytotox inconclusive, HEK293 tox inconclusive
